Data published in PubChem BioAssay (Tox21).
Records with an inconclusive call do not appear. Entries that show only a call come without a potency. Unmarked numbers belong to inactive results. The source made the active and inactive calls. Calls follow the shape of the full dose curve.

Each compound was assayed against Beta-2 adrenergic receptor (Homo sapiens) (UniProt P07550) (assay: Adrenergic beta2 receptor (ADRB2) small molecule antagonists, cell-based qHTS assay (AID 1963592; also: nearly all actives have a fitted effect of over 50% in size)). Details: CHO-ADRB2 cells, isoproterenol-stimulated cAMP HTRF ratio, 0.5 h; series mostly up to 92.4 µM; activity change, negative = inhibition: at the top concentration.
Outline: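 Assay format: CHO-ADRB2 cells, 18-20hr seeding at 37C/5% CO2, then compound plus 1nM isoproterenol agonist mix for 0.5hr RT. Homogeneous time-resolved fluorescence cAMP detection after 1hr, expressed as 665/615 nm ratio.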

Chain of Beta-2 adrenergic receptor (Homo sapiens) (P07550 whole entry, looked up): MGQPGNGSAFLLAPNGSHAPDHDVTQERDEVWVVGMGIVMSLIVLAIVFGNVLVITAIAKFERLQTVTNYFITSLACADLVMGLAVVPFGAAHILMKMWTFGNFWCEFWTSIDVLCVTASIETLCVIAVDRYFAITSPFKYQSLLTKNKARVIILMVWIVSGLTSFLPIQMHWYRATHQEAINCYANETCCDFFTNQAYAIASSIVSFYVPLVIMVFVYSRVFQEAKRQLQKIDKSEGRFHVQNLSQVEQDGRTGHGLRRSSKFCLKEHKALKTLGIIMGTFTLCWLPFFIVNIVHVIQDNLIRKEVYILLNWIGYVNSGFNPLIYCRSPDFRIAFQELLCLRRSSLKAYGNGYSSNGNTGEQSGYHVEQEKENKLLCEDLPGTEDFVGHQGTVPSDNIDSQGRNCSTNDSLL

Compound	Potency	activity change, negative = inhibition
CCCCCCCCCCCCN	inactive	
CC(O)CC(C)(C)O (stereo not drawn)	inactive	
O=C(c1ccc(O)cc1)c1ccc(O)cc1O		-19.7%
CCNc1ccccc1	inactive	
Nc1ccc(O)c(C(=O)O)c1		0.0841% [at 42.5 µM]
O=C1CCc2ccccc2O1	inactive	
CC(=O)CCC=C(C)C	inactive	
CCO[Si](CCCNC(N)=O)(OCC)OCC	inactive	
C=C(C)C(=O)OCCOC(=O)C(=C)C	inactive	
C#C[C@]1(O)CC[C@H]2[C@@H]3CCC4=Cc5oncc5C[C@]4(C)[C@H]3CC[C@@]21C	inactive	
CC1(C)NC(=O)N(c2ccc([N+](=O)[O-])c(C(F)(F)F)c2)C1=O	inactive	
O=S(=O)(O)c1ccc(O)cc1	inactive	
CC(=O)Oc1c(C)c(C)c2c(c1C)CC[C@@](C)(CCC[C@H](C)CCC[C@H](C)CCCC(C)C)O2	inactive	
CC1(C)NC(=O)NC1=O	inactive	
O=C(C1CCCCC1)N1CC(=O)N2CCc3ccccc3C2C1 (stereo not drawn)	inactive	
C[N+](C)(C)CCCCCC[N+](C)(C)C		0.525% [at 42.5 µM]
CCCCCC/C=C/CCCCCCCC(=O)O	inactive	
CC(C)=CCl	inactive	
C/C=C1/CC2C=CC1C2 (stereo not drawn)		2.32%
COC(=O)c1ccccc1O	inactive	
CC(=O)Oc1ccc(C)cc1	inactive	
CC(C)=CCO	inactive	
Cc1ccc(C)c(OCCCC(C)(C)C(=O)O)c1	inactive	
C=C(C)C(=O)OCC(CC)(COC(=O)C(=C)C)COC(=O)C(=C)C		6.55%
S=c1nc[nH]c2nc[nH]c12		3.58% [at 42.5 µM]
CC(C)(CO)CO	inactive	
NC(CO)(CO)CO	inactive	
N=C(N)c1ccc(OCCCCCOc2ccc(C(=N)N)cc2)cc1	inactive	
